Assay results taken from PubChem BioAssay (Tox21).
Records with an inconclusive call do not appear. A number with no mark means an inactive call. Activity calls are given as the source filed them. Calls come from the whole dose curve.

assay: qHTS assay to identify small molecule agonists of the hypoxia (HIF-1) signaling pathway - cell viability counter screen (AID 1224844); conditions: HRE-bla ME-180 viability, CellTiter-Glo luminescence, 17 h; series mostly up to 76.8 µM; activity change, negative = cytotoxicity: at the top concentration; note: nearly all actives have a fitted effect of over 50% in size
Excerpt: National Center for Advancing Translational Sciences [NCATS]
NIH Chemical Genomics Center [NCGC]
U.S. Environmental Protection Agency [EPA]
National Institutes of Environmental Health Sciences [NIEHS]
National Toxicology Program [NTP]
U.S. Food and Drug Administration [FDA]
Hypoxia-inducible factor-1 (HIF-1) is the major hypoxia-regulated transcription factor that controls cellular responses to low oxygen concentration. HIF-1 is composed of two subunits: hypoxia responsive HIF-1-alpha and constitutively expressed HIF-1-beta, which is also known as aryl hydrocarbon receptor nuclear translocator. During hypoxic conditions, HIF-1-alpha heterodimerizes with HIF-1-beta and translocates into the nucleus where the HIF-1 complex binds to the hypoxia-response element (HRE) and activates expression of target genes such as VEGF (vascular endothelial growth factor). The HIF-1 pathway is essential to normal growth and development, and is involved in the pathophysiology of cancer, inflammation, and ischemia.
Using a beta-lactamase reporter-gene under control of the hypoxia response element, a cell-based assay [CellSensor(TM) HRE-bla ME-180 from Life Technologies, Carlsbad, CA] was used to measure hypoxia-induced signaling. Tox21 10K library compounds were measured for their ability to induce the reporter gene activity. The cytotoxicity of the Tox21 compound library against HRE-bla ME-180 cell line was tested in parallel by measuring cell viability using CellTiter-Glo assay (Promega, Madison, WI) in the same assay wells.
Tox21 Assay Protocol Summary:
HRE-bla ME-180 cells were dispensed at 2,000 cells per well in 6 uL of assay medium containing 0.5% dialyzed FBS into black wall/clear-bottom 1536-well plates using a Multidrop Combi (Thermo Scientific, Waltham, MA) dispenser. After the assay plates were incubated at 37C and 5% CO2 for 5 hrs, 23 nL of compounds dissolved in DMSO, positive controls or DMSO only was transferred to each well of the assay plate using a Pintool station (Kalypsys, San Diego, CA). The assay plates were incubated at 37C and 5% CO2 for 17 hrs. One uL of LiveBLAzerTM B/G FRET substrate (CCF4-AM) (Life Technologies) was added to each well using a Flying Reagent Dispenser (FRD, Aurora Discovery, San Diego, CA). After 2 hr incubation at room temperature, fluorescence intensity (405 nm excitation, 460 nm and 530 nm emissions) was measured using an Envision plate reader (PerkinElmer, Shelton, CT). For cytotoxicity, 4 ul/well of CellTiter-Glo reagent was added into the assay plates using an FRD. After 30 min incubation at room temperature, the luminescence intensity was measured using a ViewLux plate reader (PerkinElmer).
% is set by controls: 0 for no effect and ±100 for the full control effect; potency is the fitted concentration of half-maximal effect.

| SMILES | activity change, negative = cytotoxicity | Potency |
| --- | --- | --- |
| CCc1c(C)cc(N)c(CC)c1N | 1.31% | – |
| Nc1c(Br)cc([N+](=O)[O-])cc1Br | 6.95% | – |
| Cc1c(Cl)c(=O)oc2cc(O)ccc12 | 8.07% | – |
| CC(C)(c1ccc(Oc2ccc(N)cc2)cc1)c1ccc(Oc2ccc(N)cc2)cc1 | – | 24.5 µM (active) |
| C/C=C/C(=O)OCC(C)C | 1.44% | – |
| C=CCc1cc(S(=O)(=O)c2ccc(O)c(CC=C)c2)ccc1O | -8.89% | – |
| CC(C=O)c1ccccc1 (stereo not given) | 0.0021% | – |
| CC1(C)[C@H]2CC[C@]1(C)C(=O)C2 | 0.773% | – |
| ClC(c1ccccc1)(c1ccccc1)c1ccccc1 | 1.21% | – |
| CC1=CC[C@@H](C(C)(C)O)CC1 | 3.06% | – |
| NC(=O)c1ccccc1Cl | 5.56% | – |
| CCCCC/C=C\C=C\C(=O)OCC | – | 51 µM (active) |
| O=c1[nH]cccc1O | -20.3% | – |
| O=C(Nc1ccc([N+](=O)[O-])cc1)Nc1ccc([N+](=O)[O-])cc1 (tested in a mixture with another compound) | -5.23% [at 35.3 µM] | – |
| O=C1OC2(c3ccccc31)c1ccc(O)c(Br)c1Oc1c2ccc(O)c1Br | 3.24% | – |
| CC(Cc1ccc(O)c(O)c1)C(C)Cc1ccc(O)c(O)c1 (stereo not given) | 7.22% | – |
| C=CC(=O)OCCOC1C2CCC1C1CC=CC12 (stereo not given) | 4.59% [at 15.8 µM] | – |
| CCCOC(=O)c1ccc(O)cc1 | -13.1% | – |
| Cc1ccc(C2OC[C@@H]3OC(c4ccc(C)cc4)O[C@H]([C@H](O)CO)[C@@H]3O2)cc1 (stereo not given in full) | -0.645% | – |
| COc1cc2ncnc(Nc3cccc(Cl)c3)c2cc1OC | -10.3% [at 15.8 µM] | – |

| SMILES | activity change, negative = cytotoxicity | Potency |
| --- | --- | --- |
| CC(=O)CC(N)=O | 8.32% | – |
| COc1cc(/C=C/C(=O)CC(=O)/C=C/c2ccc(O)c(OC)c2)ccc1O | – | 39.2 µM (active) |
| CCCCCCCCSCc1cc(C)c(O)c(CSCCCCCCCC)c1 | 12.1% | – |
| N#Cc1nc(Cl)c(Cl)c(Cl)c1Cl | – | 34.7 µM (active) |
| CCN(CC)c1ccc(C=O)c(O)c1 | 5.55% | – |
| Cc1cc(F)ccc1-c1cc(N2CC[C@@H](O)[C@H]2CO)ncc1N(C)C(=O)C(C)(C)c1cc(C(F)(F)F)cc(C(F)(F)F)c1 | – | 24.2 µM (active) |
| NC(=O)C1CO1 (stereo not given) | -1.43% | – |
| Nc1cc([N+](=O)[O-])cc(Cl)c1O | -0.124% | – |
| CCN(CC)c1ccc(C=O)cc1 | 0.126% | – |
| Cc1cc(Br)ccc1NC(=O)CCl | – | 21.9 µM (active) |
| Nc1ccc(F)c([N+](=O)[O-])c1 | 3.6% | – |
| O=C1OCc2ccccc21 | 1.48% | – |
| O=C(Cl)c1ccc(Cl)cc1Cl | -23.5% | – |
| Oc1ccc2c(c1)CCC2 | 0.212% | – |
| Brc1cc(Br)cc(Br)c1 | 12.1% | – |
| NCc1ccco1 | 9.84% | – |
| CN1CC[C@H](c2c(O)cc(O)c3c(=O)cc(-c4ccccc4Cl)oc23)[C@H](O)C1 | 20.8% [at 35.3 µM] | – |
| C=CC(C)(C)O | 9.19% | – |
| C=C1CC[C@H]2O[C@]2(C)CC[C@@H]2[C@@H]1CC2(C)C | -12.9% | – |
| CCOC(=O)C1=NN(c2ccc(Cl)cc2Cl)C(C)(C(=O)OCC)C1 (stereo not given) | 1.33% | – |
